Rows were chosen to be rich in hits. Some 3.6% of all compounds tested hit in one or more screens of this group.
Epigenetic reg – derepresses silenced GFP reporter in murine cells; murine LDR cells, GFP reporter derepression, 30 h; Potency, µM (highest dose often 53.9 µM), inactives show at the highest dose GFP activation, most hits filed as activators; AID 1865; 280,000 compounds, 0.2% hits; further: % of control where 0% means no effect; nearly all actives have a fitted effect of over 60% in size
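Reporter derepression read as number of fluorescent GFP-positive objects, 20-120 um in size, counted by laser-scanning cytometer. Mouse LDR line with an epigenetically silenced CMV-GFP locus; compound incubation 30 h, 37 C.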
JMJD2E inh – inhibitors of human JMJD2E histone demethylase | AID 2147 | 230,000 compounds, 1.6% hits | B2RXH2 | Potency, µM (highest dose often 57.1 µM), for the others: at the top dose activity change, negative = inhibition, hits mostly inhibitors | JMJD2E catalytic domain, FDH-coupled NADH fluorescence (FDH is formaldehyde dehydrogenase);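 further: 0% = wells with enzyme and -100% = buffer wells without enzyme; nearly all actives have a fitted effect of over 50% in size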
GCN5L2 inh – blocks human GCN5L2 histone acetyltransferase. Q92830. GCN5L2 HAT assay, ThioGlo1 CoA-SH fluorescence. Potency, µM (doses to about 58.9 µM), inactives show at the top dose activity change, negative = inhibition, hits mostly inhibitors. 390,000 compounds, 0.21% hits; further: on the % scale 0 is the no-effect control and ±100 the full control effect
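GCN5L2 (20nM final) in 50mM HEPES, 0.1mM EDTA pH 7.5, 0.01% Tween-20 was preincubated 15 min at room temperature with compound, then given ThioGlo1 (50uM), H3(1-25) peptide (75uM) and acetyl-CoA (70uM); CoA-thiol fluorescence (Ex340/Em540) was read at 0 and 20 min.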
IMPase Li cell – IMPase inhibition in cells with lithium potentiation; CHO-M1 cells, IP1 TR-FRET (IP-One), carbachol + lithium; Potency, µM (series often up to 59.4 µM), inactives show at the highest dose activity, negative = IMPase inhibition, hits mostly inhibitors; 210,000 compounds, 0.35% hits; AID 1457;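 further: IP1 builds up when IMPase is blocked and the TR-FRET signal falls; plate controls were basal vehicle for no effect and high inhibitor control for full effect; nearly all actives have a fitted effect of over 50% in size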
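CHO cells stably expressing M1 receptor (2000/well, cultured 16–30 h) treated 30 min at 37C with compound plus low lithium. Cytosolic IP1 by TR-FRET (665/620 ratio and 620 channel) after 10 min lysis; AC50 by Hill fit.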
NPSR antagonist – blocks cAMP signaling of the human neuropeptide S receptor. 220,000 compounds, 1% hits. CHO-NPSR cells, cAMP TR-FRET, antagonist mode. Q6W5P4. Potency, µM (doses to about 38.3 µM), for the others: top-dose activity change, negative = inhibition, usual class: inhibitors; further: on the % scale 0 is the no-effect control and ±100 the full control effect; nearly all actives have a fitted effect of over 50% in size
Sfp PPTase inh – inhibitors of Bacillus subtilis Sfp phosphopantetheinyl transferase; Q9F4F7; Biochemical Sfp PPTase activity, qHTS; Potency, µM, without a hit: largest response in the series, negative = inhibition, most hits filed as inhibitors; 310,000 compounds, 3.5% hits;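 further: the enzyme is Sfp with the accession as filed and its product quenches rhodamine fluorescence; 0% = enzyme reaction without inhibitor and -100% = no enzyme wells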
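With Hepes-Na pH 7.6 buffer containing 10 mM MgCl2, Sfp (15 nM) modified BHQ-2-YbbR (12.5 uM) using rhodamine-CoA (5 uM). Two reads 30 minutes apart at 525/598 nm yielded each well's rate.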
* hit, by the source's call; ? = inconclusive; / = no result given; ! = a repeat was not active; [ ] = remark or other dose. Unless noted, the call rests on the fitted dose curve; in most records, active means well fitted curve in the direction sought with a large enough effect; inconclusive means small, poorly fitted or top-dose-only effect, or another doubt; inactive means no such curve, though single readings can be large; an effect the other way counts as inactive or inconclusive. Potency means the concentration at half of the fitted maximal effect.

SMILES	Epigenetic reg	JMJD2E inh	GCN5L2 inh	IMPase Li cell	NPSR antagonist	Sfp PPTase inh
CC[n+]1ccc(/C=C/c2ccc(N(C)C)cc2)c2ccccc21	12%	?	-4%	155%	?	?
O=C(O)CCN1C(=O)/C(=C\c2ccncc2)SC1=S	-2%	?	-2%	5%	-15%	?
COc1ccc(NS(=O)(=O)c2cc(NC(=O)C3CCCO3)ccc2N2CCCCC2)cc1 (stereo unspecified)	1%	?	-8%	-6%	10µM*	-4%
O=C(ONc1ccc(N=NC(=O)c2ccccc2O)cc1)c1ccccc1	1%	-28%	-27%	4%	0%[46.1 µM]	-15%
Cc1cccc(OCC(=O)NC2CCCC2)c1	/	/	-1%	/	/	-3%
Cn1c(NC(=O)c2ccc(F)cc2)c(-c2ccccn2)c(=O)c2ccccc21	7%	8%	-4%	/	?	3%
CCN(CC)S(=O)(=O)c1ccc(N2CCCC2)c(NC(=O)Cc2ccc(OC)cc2)c1	0%	-17%	-13%	19%	-38%	2%
NC(=O)c1sc2nc3c(c(-c4ccco4)c2c1N)CCC3	-1%	-5%	-7%	-5%[38.3 µM]	-9%[46.1 µM]	10µM*
CCc1cc(=O)oc2cc(C)c(CN3CCCC3)c(O)c12	-6%	25µM*	?	/	-27%[46.1 µM]	89µM*
O=C(CSc1nc2ccccc2o1)NC(=O)NCc1ccco1	-6%	-6%	0%	17%[38.3 µM]	-18%[46.1 µM]	-31%
CC1CCCCC1NC(=S)NC(=O)c1sc2ccccc2c1Cl (stereo unspecified)	-2%	-10%	-18%	7%	16%	32µM*
CC1=C(C)/C(=N\OS(=O)(=O)c2ccc(C)cc2)C=CC1=O	-2%	-3%	-25%	25%	?	32µM*
COc1ccc(/C(O)=C2\C(=O)C(=O)N(Cc3ccco3)C2c2cc(OC)ccc2OC)cc1 (stereo unspecified)	4%	?	2%	1%[38.3 µM]	7%[46.1 µM]	?
COc1cc(C(C2C(=O)CC(C)(C)CC2=O)C2C(=O)CC(C)(C)CC2=O)cc(OC)c1OC	/	/	-2%	/	/	?
COC(=O)C1=C(C(=O)OC)[C@@H]2N(Cc3ccccc3)c3ccccc3[C@@]23C[C@@H](C(=O)OC)N(C(=O)c2ccco2)C3=N1	/	7%[11.4 µM]	/	1%	/	9%
Cc1cc(C(=O)NNC(=O)CCCCC(=O)NNC(=O)c2cc(C)[nH]n2)n[nH]1	0%	-4%	2%	-4%	7%	79µM*
CCC(=O)Nc1nnc(S(=O)(=O)N(C)Cc2ccccc2)s1	4%	/	-5%	/	/	/
COC(=O)N1[C@H](C)C=C[C@]1(Cc1ccccc1)C(=O)NCc1ccc(N(C)C)cc1	5%	18µM*	/	-2%	/	-1%
COc1ccc(CCN2C(=O)CN(C3CCCCCC3)C(=O)C2c2ccc(Cl)cc2)cc1OC (stereo unspecified)	-1%	/	-6%	/	/	/
CC(=O)N1N=C(c2cccs2)CC1c1ccco1 (stereo unspecified)	3%	?	?	6%	-15%	13%
N[C@H](C(=O)O)[C@H](Cc1ccccc1)C(=O)O	/	/	-2%	/	/	/
Cc1ccc(NC(=O)c2sc3ncnc(N(C)C4CCCCC4)c3c2C)cc1	-1%	/	-7%	/	/	/
C=CCOC(=O)N[C@H](/C(C(=O)OC)=C(\C)NCc1ccccc1)c1cccc(F)c1	0%	-4%	/	27%	/	-9%
CC(NCCC(c1ccccc1)c1ccccc1)c1ccccc1 (stereo unspecified)	4%	4%	0%	21%	?	25µM*!
COC(=O)[C@@]1(Cc2ccc(F)cc2)[C@H]2c3cc(C(=O)N4CCCC4)n(Cc4ccc(C)o4)c3C[C@H]2CN1C(=O)c1ccccc1	?	?	/	8%	/	40µM*
CC(C)n1c(=S)[nH]c2c1c(=O)[nH]c(=O)n2C	-2%	7.9µM*	?	2%[38.3 µM]	-4%[46.1 µM]	10µM*
Cc1occc1C(=O)N/N=C/c1ccc(-c2ccccc2)cc1	/	/	-8%	/	/	17%
CN(C)c1ccc(/C=C2\SC(=S)N(Nc3ncc(C(F)(F)F)cc3Cl)C2=O)cc1	14µM*	0%	37%	12%[38.3 µM]	-13%[46.1 µM]	50µM*
Cc1ccc(NC(=O)CN2C(=O)N/C(=C/c3ccc(C)o3)C2=O)cc1	?	?	?	-7%[38.3 µM]	-12%[46.1 µM]	10µM*

Bioassay records deposited in PubChem BioAssay by National Center for Advancing Translational Sciences (NCATS).
